Bioassay records as filed in PubChem BioAssay.
ABHD5-PLIN5 inh – ABHD5-PLIN5 interaction inhibitors, primary screen, cell lysate, split luciferase complementation, luminescence; Split G. princeps luciferase complementation, 4 h; inhibition, % at 4 µM; 360,000 compounds, 0.78% hits; AID 602281, 2012;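 active = inhibition above the mean inhibition across every tested compound plus 3 SD, cut at about 22% in these data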;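 note: 0% = DMSO only wells and the 100% control is not disclosed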
Target sequence (Q00G26 whole entry, looked up): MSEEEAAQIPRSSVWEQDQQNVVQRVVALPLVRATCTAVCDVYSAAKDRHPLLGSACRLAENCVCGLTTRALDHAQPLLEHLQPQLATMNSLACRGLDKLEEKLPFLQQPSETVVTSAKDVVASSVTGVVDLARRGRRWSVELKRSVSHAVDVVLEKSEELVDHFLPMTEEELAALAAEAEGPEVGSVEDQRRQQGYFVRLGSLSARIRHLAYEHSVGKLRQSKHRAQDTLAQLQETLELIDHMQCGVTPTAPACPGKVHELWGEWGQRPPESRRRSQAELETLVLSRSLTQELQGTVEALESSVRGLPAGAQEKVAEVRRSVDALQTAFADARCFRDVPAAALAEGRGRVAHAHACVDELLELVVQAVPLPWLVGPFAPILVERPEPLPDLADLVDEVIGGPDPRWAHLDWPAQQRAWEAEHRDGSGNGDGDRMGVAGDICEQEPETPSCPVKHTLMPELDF
Target sequence (Q8WTS1 whole entry, looked up): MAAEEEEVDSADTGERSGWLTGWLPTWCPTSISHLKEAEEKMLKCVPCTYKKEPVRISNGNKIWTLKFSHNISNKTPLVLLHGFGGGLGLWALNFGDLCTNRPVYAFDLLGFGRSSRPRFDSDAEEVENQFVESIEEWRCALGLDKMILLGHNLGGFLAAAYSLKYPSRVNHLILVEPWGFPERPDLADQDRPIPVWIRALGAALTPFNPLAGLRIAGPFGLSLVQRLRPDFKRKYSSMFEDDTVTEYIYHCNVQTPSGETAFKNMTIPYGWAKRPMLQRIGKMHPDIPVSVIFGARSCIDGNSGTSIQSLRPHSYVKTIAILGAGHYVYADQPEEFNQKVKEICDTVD
MITF TRPM1 inh – inhibitors of MITF-dependent TRPM1 promoter reporter, primary screen, cell-based, SK-MEL-5, single point, luciferase. SK-MEL-5 TRPM1 promoter luciferase, 24 h. inhibition, % at 12.5 µM. 330,000 compounds, 0.83% hits. AID 488899, 2010;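 active = mean inhibition across replicates of 60% or more, whatever share of single replicates reaches that level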
CF NFkB inh – inhibitors of PAF-induced NF-kB signaling, primary screen, cell-based, GFP fluorescence, uHTS. inhibition, % at 5 µM. KKLEB NF-kB-GFP reporter, GFP fluorescence overnight. AID 588850, 2011. 360,000 compounds, 0.86% hits;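 active = at least 50% inhibition at 5 µM, scaled per plate between neutral and stimulator controls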;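 note: PAF is a Pseudomonas aeruginosa culture filtrate used as stimulus; plate controls were PAF-stimulated DMSO wells for no effect and unstimulated DMSO wells for full effect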
Peg3 promoter – Peg3 promoter-driven luciferase inhibitors, primary screen, cell-based, HeLa, luciferase luminescence | HeLa PEG-Prom luciferase reporter, overnight | AID 588405, 2011 | 360,000 compounds, 1.7% hits | inhibition, % at 20 µM;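 active = inhibition of at least 50% at 20 µM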
KKLEB tox – cytotoxicity in KKLEB CF airway cells, primary screen, cytotoxicity control for CF NF-kB inhibitor project, cell-based, uHTS, fluorescence assay plates; AID 602141, 2011; KKLEB CF airway cells viability, ATPlite luminescence, overnight; active compounds read low; cells stimulated with P. aeruginosa culture filtrate; 360,000 compounds, 0.36% hits; activity change (cytotoxicity), % at 5 µM;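 active = corrected activity change at or below -50% at 5 µM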
HIF-2a block – HIF-2a reporter inhibitors, primary screen, luminescence, 786-0 RCC cells. AID 624352, 2012. inhibition, % at 18.8 µM. 360,000 compounds, 0.72% hits. 786-0 RCC cells HIF-2a reporter, luciferase luminescence, overnight;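 active = inhibition of the luminescence signal of 40% or more relative to plate controls, in a single-dose primary screen at 18.75 µM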
Numbers without * were called inactive; . = no result shown. Most compounds without a hit are left out; they make up all but 3.1% or so of the library.

SMILES | ABHD5-PLIN5 inh | MITF TRPM1 inh | CF NFkB inh | Peg3 promoter | KKLEB tox | HIF-2a block
O=C1C=C(N(CCO)Cc2ccccc2)c2ccccc2C1=O | -14 | 106* | 68* | 38 | 9 | -11
O=C(Nc1ccccc1)c1ccccc1NS(=O)(=O)c1ccc(Cl)s1 | 0 | -2 | 45 | 44 | -36 | 10
CCCCC(=O)NC(c1ccc(C(C)C)cc1)c1ccc2cccnc2c1O (centres undefined) | 13 | 70* | -8 | 53* | -15 | 13
C[C@]12c3[nH]c4cc(-c5ccco5)ccc4c3CCN1C(=O)[C@@H](CC(=O)NCCCn1ccnc1)C[C@@H]2C(=O)N1CCCCC1 | 2 | -7 | -1 | -2 | 8 | -12
CCC(=O)Nc1ccc(NC(=O)CSc2nnnn2-c2cccnc2)cc1C | 0 | 3 | 3 | 2 | 8 | -48
Cc1ccc(OCC(=O)N/N=C/c2ccc([N+](=O)[O-])o2)cc1 | -4 | 64* | -37 | 2 | 14 | -25
O=C1CCCc2ccccc2N1Cc1c(Cl)cccc1Cl | -3 | -4 | 1 | 6 | 4 | 30
COc1ccc2cc(CN(Cc3ccco3)C(c3nnnn3C3CCCCC3)C(C)C)c(=O)[nH]c2c1 (centres undefined) | 22* | 1 | 22 | 16 | -11 | 15
COc1ccccc1-c1cnc(C(O)c2ccc(C)cc2C)[nH]1 (centres undefined) | -10 | . | 5 | -9 | -11 | -18
CCOc1cc(S(=O)(=O)N2CCN(CC)CC2)ccc1Cl | -2 | 10 | -4 | 2 | 3 | 11
Cc1ccc(/C=C/C(=O)c2ccccc(=O)c2O)c(C)c1 | 21 | 0 | -29 | -78 | 1 | 36
CN(C)c1ccc(C(=O)/C=C/c2ccco2)cc1 | 20 | -44 | 15 | -246 | -28 | -165
CC(=O)OCC(=O)[C@@]1(O)CC[C@H]2[C@@H]3C[C@H](C)C4=CC(=O)C=C[C@]4(C)[C@H]3[C@@H](O)C[C@@]21C | 4 | -9 | 77* | -13 | -11 | 30
CC(C)N(Cc1ccccc1)C(=O)COC(=O)c1cnc(Cl)c(Cl)c1 | 2 | 47 | -6 | 83* | -12 | 23
CCC[C@@H](CN[C@@H](CNC)[C@H](C)CC)NCC1CCC(C(C)(C)C)CC1 (some centres undefined) | 7 | 100* | 9 | 102* | -30 | -3
COCCNC(=O)c1cccc(Nc2nc(-c3ccccc3)c3cc(Cl)ccc3n2)c1 | 7 | 20 | 5 | 53* | -5 | 2
COc1ccc(CN(C(=O)c2ccco2)c2ccc(C)c(C)c2)cc1 | -2 | 31 | 11 | 21 | -14 | -1
O=S(=O)(Nc1ccc2c(c1)OCO2)c1ccc(Cl)cc1F | 9 | -7 | 9 | -10 | 6 | -2
c1cncc(CNc2cccc(-c3nc4ccccc4[nH]3)c2)c1 | 2 | -62 | -3 | -257 | 4 | -204
Cc1ccc(NC(=O)Cn2c(-c3ccc(F)cc3)cnc2SCC(=O)Nc2c(C)cccc2C)cc1 | 0 | 5 | -6 | 76* | -14 | 10
O=C(NCCc1c[nH]c2ccccc12)/C(=C\c1cccnc1)NC(=O)c1ccccc1Br | 1 | 12 | 9 | 32 | -22 | 19
COc1cc2nc(Nc3ccc(C)c(Cl)c3)nc(N)c2cc1OC | 6 | 70* | -1 | 114* | -51* | -19
COc1ccc(/C=C2/SC(=S)N(CCC(=O)O)C2=O)cc1 | -4 | 61* | 10 | 19 | 0 | 85*
O=C(O)CCN1C(=O)/C(=C/c2cn(-c3ccccc3)nc2-c2cccs2)SC1=S | -2 | -4 | -3 | 4 | 5 | -11
COc1cc(CCNC2=CC(=O)c3ncccc3C2=O)ccc1O | -4 | 113* | 78* | 27 | -2 | 39
SMILES | ABHD5-PLIN5 inh | MITF TRPM1 inh | CF NFkB inh | Peg3 promoter | KKLEB tox | HIF-2a block
Cc1ccccc1S(=O)(=O)NC(=O)C1(C)CCN1C(=O)CC1CCCC1 (centres undefined) | -2 | . | -18 | 0 | 7 | 4
COc1cccc(NC(=O)c2c(C)cc(C)cc2CC(C)(C)C(=O)O)c1 | 3 | 7 | -12 | 4 | 8 | 13
COc1cccc2cc(C(=O)Nc3ccc(S(=O)(=O)NCC4CCCO4)cc3)c(=O)oc12 (centres undefined) | -12 | -11 | 22 | -3 | -4 | -5
Cc1ccc(OCCCC(=O)Nc2cc(Cl)ccc2-n2cncn2)cc1 | 7 | 1 | 28 | 10 | -8 | 13
O=C(c1ccccc1)N1CCN(C(=O)c2nn3c(C(F)(F)F)cc(-c4ccco4)nc3c2Br)CC1 | 22* | 8 | 20 | 10 | -6 | 9
CC(Oc1ccc(F)cc1)C(=O)Nc1nc(-c2ccccn2)cs1 (centres undefined) | -7 | 65* | 3 | 55* | 12 | 11
c1ccc(-c2cc3nc(NCc4cccs4)nc(NCc4ccc5occc5c4)c3s2)cc1 | 3 | . | -1 | 64* | -26 | -95
CCC(C)C(NC(=O)CCC(=O)OCC(=O)[C@@]1(O)CCC2[C@@H]3CCC4=CC(=O)C=C[C@]4(C)C3[C@@H](O)C[C@@]21C)C(=O)O (some centres undefined) | 5 | -14 | 74* | 11 | 27 | 30
Cn1nc([N+](=O)[O-])nc1S(C)(=O)=O | 7 | 72* | 70* | 49 | 6 | -4
Cc1ccc(NC(=S)N(CCCN2CCCC2)Cc2cccn2Cc2ccc(Cl)cc2)cc1Cl | 11 | -3 | 16 | 98* | -19 | -14
COC(=O)C1=C(NC(=O)c2ccccc2[N+](=O)[O-])CCS1 | -4 | 8 | 0 | 25 | 13 | 22
Cc1ccc(N=Nc2ccc(C)cc2NC(=O)Nc2ccccc2F)cc1 | 2 | 7 | -50 | -141 | 12 | -196
CC(=O)OCC1=C(C(=O)O)N2C(=O)[C@@H](NC(=O)Cc3ccccc3)[C@H]2SC1 | 21 | -9 | -2 | -7 | 9 | 5
Cn1c(CNC(=O)CCNC(=O)c2cccc(F)c2)cc(=O)n(C)c1=O | 4 | -1 | -20 | 13 | 10 | 14
O=C(NC(c1ccccc1)c1c(O)ccc2ccccc12)c1ccccc1Cl (centres undefined) | -6 | -2 | 6 | 13 | 2 | -16
Cc1ccc(-c2nnc(NC3CCCC3)s2)cc1 | -3 | -43 | -13 | -271 | 1 | -302
O=C(N/N=C/c1ccccc1Br)c1cccc(S(=O)(=O)N2CCOCC2)c1 | 3 | 3 | -10 | -2 | 9 | -45
